Growth data for 8 compounds are collected here from PubChem BioAssay (NCI).

The structures appear in SMILES notation. About 83,000 compounds went through this panel and 20% of them were active in at least one assay; those are over-represented in the sample as a whole.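 Single-dose data. Exposure time 48 hours. Values below 10 considered active.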 Values without a mark were called inactive. Active and inactive are the calls of the source.

Some test systems named below: NCI-H23 lung; NCI-H226 lung; NCI-H322M lung; HOP-62 NSCLC; NCI-H460 lung; HOP-92 NSCLC; NCI-H522 lung; A549/ATCC NSCLC; 786-0 renal; DU-145 prostate; K-562 leukemia; MALME-3M melanoma; MDA-MB-231 breast; RXF 393 renal; SF-268 CNS; SF-295 CNS; SF-539 CNS; UACC-257 melanoma; M14 melanoma.
What all share (assay): NCI-60 one-dose screen, 48 h (100 = growth as untreated, 0 = no growth, -100 = all killed)
Conditions in all cases: 10 µM unless noted

For the compound `CC(=O)C(C(C)=O)c1nc2sc3cc(Cl)ccc3n2c(=N)c1C#N`, the growth with NCI-H23 lung was 81.4%; in the test with NCI-H226 lung, 75.1%; in the test with NCI-H322M lung, 87.3%; in the test with HOP-62 NSCLC it was 81.9%; in the test on NCI-H460 lung, 95.2%; in the test on HOP-92 NSCLC, 56%. In addition, the growth was 83% in the test on NCI-H522 lung; 98.7% in the test with A549/ATCC NSCLC; 98.3% in the test with 786-0 renal; 97.4% with DU-145 prostate; 85.2% with K-562 leukemia; 95.2% in the test on MALME-3M melanoma. The growth in the test with MDA-MB-231 breast was 51.9%; in the test on RXF 393 renal it was 109%; in the test on SF-268 CNS, 77.7%; with SF-295 CNS, 98.4%; in the test with SF-539 CNS, 95.5%; in the test on UACC-257 melanoma, 108%. In the test with M14 melanoma, the growth was 97.2%.
`O=C1NN(C(=O)c2ccc(O)cc2)C(c2ccccc2)=N/C1=C\c1cn(-c2ccccc2)nc1-c1ccccc1`: the growth in the test on NCI-H23 lung is 98.3%; in the test on NCI-H226 lung, 103%; in the test with NCI-H322M lung, 97%; in the test on HOP-62 NSCLC, 92%; in the test with NCI-H460 lung, 100%; in the test on HOP-92 NSCLC it was 94.9%. Besides, the growth in the test with NCI-H522 lung is 85%; with A549/ATCC NSCLC, 99.7%; in the test with 786-0 renal, 94%; with DU-145 prostate, 92%; in the test on K-562 leukemia, 93.7%; in the test with MALME-3M melanoma, 99%. In addition, the growth is 106% in the test with MDA-MB-231 breast; 107% with RXF 393 renal; 96.8% in the test on SF-268 CNS; 95% in the test with SF-295 CNS; 89.1% with SF-539 CNS; 93.8% in the test on UACC-257 melanoma. For the same compound, the growth in the test with M14 melanoma was 96.2%.
As for `C=C(C)[C@@H]1CC[C@]2(C(=O)NCC(=O)O)CC[C@]3(C)[C@H](CC[C@@H]4[C@@]5(C)Cc6c([nH]c7ccccc67)C(C)(C)[C@@H]5CC[C@]43C)[C@@H]12`, the growth in the test with NCI-H23 lung is 73.5%; in the test on NCI-H226 lung, 87.8%; in the test on NCI-H322M lung it was 85.5%; in the test with HOP-62 NSCLC, 58.5%; in the test on NCI-H460 lung it was 88.5%; in the test on HOP-92 NSCLC it was 81%. For the same compound, the growth is 41.9% in the test on NCI-H522 lung; 67.1% in the test with A549/ATCC NSCLC; 84.4% in the test on 786-0 renal; 93.5% with DU-145 prostate; 72.4% in the test on K-562 leukemia; 107% with MALME-3M melanoma. Further, the growth was 92% with MDA-MB-231 breast; 91.2% in the test on RXF 393 renal; 76.1% in the test with SF-268 CNS; 56.2% in the test on SF-295 CNS; 56.3% in the test with SF-539 CNS; 87.1% with UACC-257 melanoma. In addition, the growth with M14 melanoma is 86.9%.
As to `O=C(NCCN1CCC(O)CC1)c1cc2c(o1)C(=O)c1ccccc1C2=O`, the growth is -50.9% (active) with NCI-H23 lung; -77.5% (active) with NCI-H226 lung; -98.6% (active) with NCI-H322M lung; -66.6% (active) in the test with HOP-62 NSCLC; -75.9% (active) in the test on NCI-H460 lung; -67.4% (active) in the test with HOP-92 NSCLC. Moreover, the growth in the test with NCI-H522 lung is -56.3% (active); with A549/ATCC NSCLC, -57.7% (active); in the test with 786-0 renal, -78.3% (active); in the test with DU-145 prostate it was -97.6% (active); with K-562 leukemia, 2.8% (active); in the test on MALME-3M melanoma, -99.2% (active). Moreover, the growth was -24.6% (active) in the test with MDA-MB-231 breast; -99% (active) in the test with RXF 393 renal; -54.8% (active) with SF-268 CNS; -96.2% (active) with SF-295 CNS; -97.5% (active) in the test on SF-539 CNS; -86.9% (active) in the test on UACC-257 melanoma. Moreover, the growth in the test with M14 melanoma is -85.3% (active).
Take `N=C(N)c1ccc(-c2ccc(-c3ccc(Cl)c(Cl)c3)o2)nc1`: the growth in the test with NCI-H23 lung was 65.5%; in the test on NCI-H226 lung, 109%; in the test with NCI-H322M lung, 42.4%; with HOP-62 NSCLC, 5.09% (active); in the test on NCI-H460 lung it was -78.1% (active); in the test with HOP-92 NSCLC it was 84.6%. The growth in the test on NCI-H522 lung was 78.2%; in the test with A549/ATCC NSCLC, -35.2% (active); in the test with 786-0 renal, -74.9% (active); in the test on DU-145 prostate, -18.5% (active); in the test on K-562 leukemia, -1.03% (active); in the test with MALME-3M melanoma, 105%. For the same compound, the growth was -47% (active) in the test on MDA-MB-231 breast; 86% with RXF 393 renal; 98.5% with SF-268 CNS; -70.1% (active) in the test with SF-295 CNS; 38.8% in the test with SF-539 CNS; 107% in the test with UACC-257 melanoma. Moreover, in the test on M14 melanoma, the growth is -51.8% (active).
With `O=C1Nc2ccccc2/C1=N/N=C/c1c[nH]c2ccccc12`, the growth was 82% in the test on NCI-H23 lung; 62.7% in the test with NCI-H226 lung; 72.9% in the test on NCI-H322M lung; 67.3% with HOP-62 NSCLC; 63% with NCI-H460 lung; 75.2% in the test with HOP-92 NSCLC. The growth was 69.2% in the test on NCI-H522 lung; 78.4% with A549/ATCC NSCLC; 91.9% in the test on 786-0 renal; 58.3% with DU-145 prostate; 80.2% with K-562 leukemia; 71.8% in the test with MALME-3M melanoma. The growth with MDA-MB-231 breast was 60%; in the test with RXF 393 renal, 57.5%; in the test on SF-268 CNS, 65.1%; in the test on SF-295 CNS, 95.6%; in the test on SF-539 CNS, 78%; in the test with UACC-257 melanoma it was 92.4%. The growth in the test with M14 melanoma was 59.5%.
On to `CN1C[C@@H](c2ccc(Cl)cc2)[C@]2(NC(=S)N(c3ccc(F)c(Cl)c3)C2=O)[C@@]12C(=O)NC1C=CC(Cl)=C[C@H]12` (some centres not stated), for which the growth was 51.9% with NCI-H23 lung; 59.8% in the test with NCI-H226 lung; 74.6% in the test on NCI-H322M lung; 79.8% in the test with HOP-62 NSCLC; 32.8% with NCI-H460 lung; -7.71% (active) in the test on HOP-92 NSCLC. The growth was 43.2% in the test with NCI-H522 lung; 53% in the test on A549/ATCC NSCLC; -68% (active) with 786-0 renal; 67.3% in the test with DU-145 prostate; 10.3% with K-562 leukemia; 91.2% in the test on MALME-3M melanoma. In addition, the growth with MDA-MB-231 breast was 31.6%; with RXF 393 renal it was 21.3%; with SF-268 CNS, 54%; in the test with SF-295 CNS, 46.8%; in the test on SF-539 CNS, 73.5%; in the test on UACC-257 melanoma it was 65%. Moreover, the growth in the test with M14 melanoma is -31.2% (active).
With `O=C1C(Cl)C(c2ccccc2Cl)N1n1cnnc1` (configuration not stated), the growth in the test with NCI-H23 lung was 101%; with NCI-H226 lung, 102%; in the test on NCI-H322M lung, 93.5%; with HOP-62 NSCLC, 73.5%; with NCI-H460 lung, 101%; in the test on HOP-92 NSCLC, 91.1%. In addition, the growth in the test with NCI-H522 lung was 92.9%; in the test on A549/ATCC NSCLC, 91.1%; in the test with 786-0 renal, 97.1%; in the test with DU-145 prostate, 104%; in the test on K-562 leukemia, 102%; with MALME-3M melanoma, 95.6%. Also, the growth with MDA-MB-231 breast is 94.8%; with RXF 393 renal it was 98.6%; with SF-268 CNS, 102%; with SF-295 CNS it was 100%; in the test with SF-539 CNS, 85.3%; in the test on UACC-257 melanoma it was 91.5%. In addition, the growth with M14 melanoma was 93.1%.
